# TDP1 cell CPT = qHTS for Inhibitors of human tyrosyl-DNA phosphodiesterase 1 (TDP1): qHTS in cells in presence of CPT | chicken DT40 Tdp1-/-;hTDP1 cells + 20 nM CPT, ATP luminescence, 48 h | Potency, µM (titrated, usually from 46.2 µM), hits mostly inhibitors | 420,000 compounds, 12% hits | AID 686979, 2013; note: nearly all actives have a fitted effect of over 55% in size
#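 Chicken DT40 Tdp1-/- cells stably complemented with human TDP1 were seeded at 400 cells/well in medium containing 20 nM camptothecin, exposed to pin-transferred compounds, and grown at 37 °C for at least 48 hr. Viability was read as ATP luminescence.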
# IL-1B inflam inh = qHTS for Inhibitors of Inflammasome Signaling: IL-1-beta AlphaLISA Primary Screen. THP-1 LPS/ATP IL-1B secretion, AlphaLISA, 16 h; active compounds read low. activity change, % at 57.5 µM. 360,000 compounds, 4.7% hits. AID 743279, 2014; in the data active = activity change below about -50%; inconclusive = mostly about -30% to -49%
#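 Secreted IL-1B measured by AlphaLISA bead assay after 16 h compound exposure of THP-1 cells; compounds (final up to 57.5 uM) added 1 h before LPS (250 ng/mL) and ATP (1.25 mM) stimulation; lower signal means less secretion.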
# HT1080 IDH1KD tx = qHTS for induction of synthetic lethality in tumor cells producing 2HG: qHTS for the HT-1080-IDH1KD cell line. Potency, µM (highest dose often 46.1 µM), usual class: cytotoxic. HT-1080 IDH1 knockdown viability, ATP luminescence, 48 h. AID 686971, 2013. 360,000 compounds, 2% hits
#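 % activity derives from luminescence (CellTiter-Glo), normalised to DMSO and no-cell wells. HT-1080-IDH1KD cells, 750/well, had 48 h compound exposure at 37 °C.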
# DT40 TDP1 no CPT = qHTS for Inhibitors of human tyrosyl-DNA phosphodiesterase 1 (TDP1): qHTS in cells in absence of CPT; DT40 Tdp1-/- hTDP1 cells, no CPT, ATP luminescence, 48 h; Potency, µM (titrated, usually from 46.2 µM), most hits filed as inhibitors; 420,000 compounds, 15% hits; AID 686978, 2013; note: nearly all actives have a fitted effect of over 55% in size
#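 Growth kinetics read by CellTiter-Glo luminescence after ≥48 hr at 37 °C. Cells: DT40 Tdp1-/- stably carrying human TDP1, 400 per well, compound exposure in the absence of CPT (DMSO vehicle).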
# HT1080-NT tox = qHTS for induction of synthetic lethality in tumor cells producing 2HG: qHTS for the HT-1080-NT fibrosarcoma cell line | HT-1080-NT fibrosarcoma viability, CellTiter-Glo ATP luminescence, 48 h | Potency, µM (titrated, usually from 46.1 µM), hits mostly cytotoxic | 360,000 compounds, 1.6% hits;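 note: NT is the 2HG producing partner of a matched IDH1 knockdown line; nearly all actives have a fitted effect of over 55% in size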
#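 Compounds were tested in concentration-response format on HT-1080-NT cells for 48 hours at 37 degrees C. Cell viability came from CellTiter-Glo luminescence; curves were classified by r2, response magnitude and activity.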
# A number is an active result; - = inactive; ? = inconclusive; . = not tested or not shown; ! = not confirmed by another sample. An excerpt weighted towards active compounds, which were near 19% of everything screened. Unless noted, calls come from the whole dose curve; as a rule, active = well fitted curve in the direction sought with a large enough effect; inconclusive = small, poorly fitted or top-dose-only effect, or another doubt; inactive = no such curve, though single readings can be large; an effect the other way counts as inactive or inconclusive.
SMILES,TDP1 cell CPT,IL-1B inflam inh,HT1080 IDH1KD tx,DT40 TDP1 no CPT,HT1080-NT tox
CCOC(=O)C(NC(=O)c1cccc(Cl)c1)(OCc1ccc(F)cc1)C(F)(F)F (stereo not drawn),?,-100,?,?,?
COC(=O)c1scc(-c2ccc(C)cc2)c1S(=O)(=O)N1CCN(c2cccc(Cl)c2)CC1,18µM,.,.,18µM,.
CCOC(=O)C1(C)CCN1C(=O)c1cncc(Br)c1 (stereo not drawn),-,-,-,-,-
C=CCNC(=O)c1ccsc1N,?,-,-,?,-
CCCn1c(SCC(=O)NC(C)(C)C)nnc1C(C)C,-,-,-,-,-
CC(=O)Nc1ccc(NC(=O)CCSCCc2ccccn2)cc1,-,-,-,-,-
CCCCN(CC)CCNC(=O)c1cc2c(=O)[nH]c3ccccc3c2n1C,15µM!,-,-,16µM!,-
C[C@@](N)(C(=O)O)c1ccc(P(=O)(O)O)cc1,-,.,.,-,.
Cc1cc(C)cc(-n2ccn3c(CC(C)(C)CC(=O)O)nnc3c2=O)c1,-,.,.,-,.
COc1cccc(CNC(=O)Cn2nc(N3CCN(c4ccccc4OC)CC3)ccc2=O)c1,18.4µM,.,.,20.6µM,.
CC1CCC(NC(=O)COC(=O)CCC(=O)c2ccc(Cl)s2)CC1 (stereo not drawn),-,-,-,-,-
NS(=O)(=O)c1ccc(NC(=S)NC(=O)c2cccs2)cc1,-,-,-,-,-
Cc1noc(C)c1COc1ccc(C(=O)N2CCN(S(=O)(=O)c3cccc(F)c3)CC2)cc1,-,-,-,-,-
O=C(CN1C(=O)NC2(CCCC2)C1=O)Nc1nc(-c2ccc(F)c(F)c2)cs1,11.6µM,-,-,?,-
CCN1/C(=C/c2sc(-c3ccccc3C)c[n+]2C)Sc2ccccc21,0.26µM,-99,2.1µM,0.21µM,2.1µM
CCOc1cccc(C2c3c(oc4ccc(F)cc4c3=O)C(=O)N2c2cc(C)ccn2)c1 (stereo not drawn),16µM,.,.,23µM,.
CCOc1ccc(C(=O)NCc2nc(-c3ccc(Cl)cc3)no2)cc1OCC,-,.,.,?,.
COc1ccc(/C=C/C(=O)NC(=S)NNC(=O)c2c(-c3ccccc3)noc2C)cc1,?,-,?,26µM,-
Cc1ccc2nc(SCC(=O)Nc3ccc4c(c3)OCCO4)[nH]c2c1,-,-,-,?,-
CC(C)c1ccc(C(=O)C[N+]2(C)CCOCC2)cc1,-,.,.,-,.
COc1ccc(C(CNC(=O)c2oc3cc(Br)ccc3c2C)N2CCCCC2)cc1 (stereo not drawn),16µM,-,-,23µM,-
COc1ccc(NC(=O)COC(=O)CN2C(=O)c3ccccc3C2=O)cc1,-,-,-,-,-
O=C(c1cc(C(F)(F)F)cc(C(F)(F)F)c1)N1CCC2(CC1)CCN(c1ccccc1)CC2,-,.,.,-,.
CC1=C(C(=O)Nc2ccccc2)C(c2ccncc2)n2nc(SCc3ccccc3)nc2N1 (stereo not drawn),-,.,.,-,.
COc1ccccc1CCC(=O)Nc1cccc(S(=O)(=O)N2CCCC2)c1,?,-,-,?,-
CCS(=O)(=O)Nc1ccc(C2=NN(C(=O)c3ccco3)C(c3ccco3)C2)cc1 (stereo not drawn),4.6µM,-,16µM,4.1µM,?
Cc1nn(-c2ccccc2)c(Cl)c1/C=C(\C#N)C(=O)NC(C)C,-,-102.4,-,?,-
CCN(C(=O)COC(=O)CCC1CCCC1)c1c(N)n(Cc2ccccc2)c(=O)[nH]c1=O,-,-,-,-,-
C=Cc1ccc(Cn2c(C)c(CNCc3cccc(Br)c3)c(C(=O)O)c2C)cc1,-,.,.,-,.
CSc1ccc(CN(C)CC(=O)Nc2c(F)cccc2F)cc1,21µM,-,-,?,-
